Screening data deposited in PubChem BioAssay by several laboratories.
AddAB inh – less growth of phage-infected E. coli with AddAB; E. coli expressing H. pylori AddAB, absorbance growth; inhibition, % at 11.9 µM; 330,000 tested, 0.29% active; in the data active means inhibition above about 12%;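 further: 0% = vehicle wells of infected cells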
phage Ecoli inh – E. coli growth loss with phage present | inhibition, % at 11.9 µM | 360,000 tested, 0.26% active | growth absorbance; in the data active means inhibition above about 11%
E coli growth-1 – blocks Escherichia coli growth. 330,000 tested, 0.21% active. OD600 absorbance (test concentration not listed). OD600, 23 h; hits give low values;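 active means OD600 absorbance below the run mean of sample wells minus 3.6 SD, in any replicate, cut at about 0.56 in these data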
Tat transport – blocks Tat-dependent protein export in E. coli. E. coli MC4100 TorA-mCherry Tat export, fluorescence. inhibition, % at 10 µM. 340,000 tested, 0.036% active;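 active means mean replicate inhibition at least 50% and at least half of replicates individually reaching 50%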;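 further: exported cargo escapes ClpAP degradation while cytoplasmic cargo is degraded and loses fluorescence; 0% = median of neutral control wells and 100% = median of NaSCN control wells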
Calb FLC – affects C. albicans growth with fluconazole | growth inhibition, % (no concentration beside the values) | 300,000 tested, 0.57% active | C. albicans CaCi-2 (fluconazole-resistant clinical isolate) + fluconazole, Alamar Blue growth, 48 h | AID 1979;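 active means growth inhibition above about 58% in most replicates, limit read from the data, passing the limit was not always enough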;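 further: all wells also contain fluconazole at 8 µg/ml as a sub-toxic cotreatment; 0% = median of DMSO wells and 100% = median of geldanamycin control wells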
E coli growth-2 – bacterial growth inhibition, counter-screen for AddAB inhibitors; inhibition, % at 11.9 µM; AID 449728; E. coli V3065 growth, OD600 absorbance, 18 h; 330,000 tested, 0.27% active;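 active means inhibition above the campaign's mean inhibition across all tested compounds plus 3 SD, cut at about 9.9% in these data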;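 further: uninfected addAB+ strain grown without phage in ampicillin broth; 0% = DMSO wells and 100% = ciprofloxacin 0.95 µg/ml wells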
* = called active by the depositor; i = inactive; ? = inconclusive; / = not tested or not shown; ! = not active in a repeat. An excerpt weighted towards active compounds, which were near 0.9% of everything screened.

SMILES	AddAB inh	phage Ecoli inh	E coli growth-1	Tat transport	Calb FLC	E coli growth-2
O=c1c(Cl)c(NCCCO)cnn1-c1nc2ccccc2[nH]1	1	-1	0.62	-8	78*	-1
CC(=NNC(=O)c1nnn(-c2nonc2N)c1CN1CCC(C)CC1)c1cccc(Br)c1	/	/	0.7	/	/	/
COc1cc(-c2nnc(NC(=O)c3ccc(S(=O)(=O)N4CCOCC4)cc3)o2)cc(OC)c1OC	0	4	0.67	/	90*	-3
CCCc1ccc(Oc2cn[nH]c2-c2ccc(O)cc2O)cc1	6	6	0.58	10	68*	3
O=[N+]([O-])c1nn(-c2ccc3c(c2)OCCO3)n(O)c1=NCCCO	10	8	0.6	-2	?	14*
CNC(=O)c1ccc2c(c1)nnn2C	2	6	0.67	-1	106*	0
C(#Cc1ccccc1)C[N+]1(CC#Cc2cccc3ccccc23)CCCC1	-2	2	0.62	-10	90*	-4
CC1=NN(C(N)=S)C(=O)C1N=Nc1cccc2ccccc12 (stereo not drawn)	7	/	/	/	108*	14*
N#Cc1c(NC(=O)c2ccccc2)sc2c1CCC2	5	3	0.73	-6	0	1
NC(CO)c1nnc(C(CC(=O)O)NC(=O)C2CCNCC2)o1 (stereo not drawn)	/	/	0.67	/	/	/
CC(C)(C)C1COC(=O)C(Cc2ccc(F)cc2)CCC=CCC(CC(=O)NC(CO)Cc2ccccc2)C(=O)N1 (stereo not drawn)	/	/	0.68	/	/	/
O=C(Cn1c2ccc(F)cc2c2nc3n(c(=O)c21)CCS3)N1CCCC1	-1	/	0.65	5	89*	0
COc1ccc(C(O)(C(=O)NNc2ccc(C)cc2)c2cccs2)cc1 (stereo not drawn)	2	0	0.71	0	110*	-1
Clc1ccc2c(c1)C(N1CCNCC1)Cc1ccccc1S2 (stereo not drawn)	-1	/	0.55*	9	/	-1
O=C(NCc1cccnc1)c1ccc(-c2cccc(Cl)c2Cl)o1	2	6	0.62	-6	61*	0
CCN(CC)c1ccc2nc3ccccc3[n+](CC)c2c1	-7	/	/	-131	90*	-10
COc1cccc(CN2C(=O)C3(C(C#N)=C(N)OC4=C3C(=O)CCC4)c3ccccc32)c1 (stereo not drawn)	0	2	0.69	-6	91*	0
COC(=O)/C(=N\Nc1ccc(Cl)cc1)Sc1nnc(-c2ccc(OC)cc2)n1C	-2	5	/	5	84*	-3
CC(C)CCCN1C(Nc2ccccc2)=NCC1C (stereo not drawn)	/	/	0.68	/	/	/
FC(F)(F)c1ccc(C2C3CN(CC4CCCCC4)C(c4ccccc4)C34CC2(c2cccnc2)C4)cc1 (stereo not drawn)	/	/	0.69	/	/	/
CC1=CC(C)C(c2ccccc2)OC1=O (stereo not drawn)	/	/	0.63	/	/	/
CCCC[n+]1c2ccccc2cc2ccccc21	-1	1	/	-17	93*	-3
CC1(C(=O)NC(=S)NNC(=O)c2ccncc2)CCCCC1	-1	-4	0.68	-6	-5	-7
C(=NNC1=Nc2cccc3cccc1c23)c1ccccn1	/	/	0.63	/	/	/
CC(=O)C(C(=N)N1CCN(C(c2ccccc2)c2ccccc2)CC1)=C(C)O	/	/	0.68	/	/	/
SMILES	AddAB inh	phage Ecoli inh	E coli growth-1	Tat transport	Calb FLC	E coli growth-2
OCCC1CC(O)C(O)[C@]2(CCCCO2)O1 (stereo partly drawn)	/	/	0.66	/	/	/
O=C(Nc1nnc(C2CC2)o1)c1ccc(S(=O)(=O)N2CCCc3ccccc32)cc1	3	-1	0.71	-1	?	-4
Oc1c(C(Nc2nccs2)c2ccc(C(F)(F)F)cc2)ccc2cccnc12 (stereo not drawn)	/	9	0.7	-1	103*	/
COC(=O)[C@@H](NC(=O)Nc1ccccc1F)C(C)C	1	-3	0.72	1	-21	1
C[N+]1(CC(=O)OC2CCCCCCCCCCC2)CCCC1	4	1	0.68	2	99*	-2
O=C(Nc1ccncc1)Nc1cccc(C(F)(F)F)c1	0	8	0.53	0	-4	1
CC(=NNC(=S)NC1CCCCC1)c1ccc(C#N)cc1	/	/	0.65	/	/	/
Cc1nc(N)nc(N)c1CCCc1ccc(Cl)c(Cl)c1	5	4	0.41*	-16	11	4
CCCCCC1CN(Cc2ccccc2)C(=O)C1CC(=O)NCc1ccccc1 (stereo not drawn)	/	/	0.67	/	/	/
CC(=NNC(=O)c1c(Cl)cnn1C)c1cccc(NC(=O)C(C)C)c1	/	/	0.66	/	/	/
Nc1nn2cc(-c3ccc(Br)cc3)nc2c2ccccc12	2	1	/	6	99*	-4
NC1=NC[C@H](Cc2ccccc2)N1CCCCC1CCCCC1	3	5	0.64	3	105*	4
CCOC(=O)c1c(NC(=O)C2Cc3ccccc3C(=O)O2)sc2c1CCCC2 (stereo not drawn)	0	2	0.71	18	104*	1
CC(C)CCOc1ccc(C=NN2C(=O)CSC2=S)cc1	/	/	0.64	/	/	/
O=C(NNC(=O)c1cc(-c2ccc(Cl)cc2)nc2ccccc12)c1csc(N2CCOCC2)n1	-3	-3	0.66	-5	82*	1
COc1ccc(C(=O)NNC(=S)NC(=O)/C=C/c2cccs2)cc1	-6	-2	0.72	-15	51	-6
COc1ccccc1N1CCN(C(=O)c2cc3cc(Cl)ccc3[nH]2)CC1	0	1	0.71	11	114*	0
CCCCCN=C(N)N/N=C/c1c[nH]c2ccc(OC)cc12	7	4	/	11	/	6
COc1cccc(C=NNC(=O)CNC(=O)c2ccco2)c1O	/	/	0.64	/	/	/
Cc1cc(Sc2nc(N)ncc2[N+](=O)[O-])ncn1	1	3	0.61	-24	105*	3
O=C(/C=C/c1ccco1)Oc1cc(Br)cc(/C=N/NC(=O)c2ccccc2O)c1	7	4	/	-4	90*	-1
CCN1C(=O)C2C(c3ccc(-c4ccc(C(C)=O)cc4)c(OC)c3)N[C@@](Cc3ccccc3)(C(=O)OC)C2C1=O (stereo partly drawn)	/	/	0.76	/	/	/
Oc1c(Cl)cc(Cl)cc1CNc1nc2ccccc2[nH]1	3	5	0.42*	-17	-2	3
O=[N+]([O-])c1ccc(C(=Nc2cccc3ccccc23)N2CCOCC2)cc1	-2	2	0.64	-10	100*	-3
CCOC(=O)C1CCN(C(=O)c2ccc3c(=O)n4nc(Nc5cc(C)ccc5C)sc4nc3c2)CC1	4	0	0.67	11	88*	0
COC(=O)CN1C(=O)C2C(c3ccc(C)o3)N3C(=O)CN(CCO)C(=O)[C@@]3(C)C2C1=O (stereo partly drawn)	/	/	0.66	/	/	/
O=C1CCC(c2ccc(-n3ccnc3)cc2)=NN1	0	6	0.48*	24	/	1
O=S(=O)(c1ccc(Cl)s1)N1CCc2ccccc2C1	1	3	0.59	2	6	-2
